CF NFkB block: inhibitors of cystic fibrosis induced NF-kB | KKLEB NF-kB-GFP reporter, PAF-induced, GFP fluorescence overnight | 0.86% of 360,000 active | inhibition, % at 5 µM | AID 588850;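 active = at least 50% inhibition at 5 µM, scaled per plate between neutral and stimulator controls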;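 note: PAF is a Pseudomonas aeruginosa culture filtrate used as stimulus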
KKLEB cytotox: reduces viability of KKLEB cystic fibrosis airway cells | KKLEB CF airway cells viability, ATPlite luminescence, overnight; hits give low values; cells stimulated with P. aeruginosa culture filtrate | activity change (cytotoxicity), % at 5 µM | 0.36% of 360,000 active | AID 602141;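 active = corrected activity change at or below -50% at 5 µM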
Peg3 prom inh: reduces Peg3 promoter-driven luciferase expression in HeLa | HeLa PEG-Prom luciferase reporter, luminescence, overnight | inhibition, % at 20 µM | 1.7% of 360,000 active | AID 588405;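 active = inhibition of at least 50% at 20 µM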
HIF-2a block: inhibitors of HIF-2a; 786-0 RCC cells HIF-2a reporter, luciferase luminescence, overnight; inhibition, % at 18.8 µM; 0.72% of 360,000 active;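 active = inhibition of the luminescence signal of 40% or more relative to plate controls, in a single-dose primary screen at 18.75 µM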
PPC-1+TRAIL kill: kills PPC-1 cancer cells in the presence of TRAIL; PPC-1 cells + TRAIL, ATPLite viability luminescence; cell killing (% activity), % at 4 µM or 5 µM; 0.41% of 220,000 active;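 active = cell killing above 50% in the first pass at 4 µM, then a duplicate retest at 5 µM averaging 50% or more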
C8 TRAIL sens: caspase-8 TRAIL sensitization | NB7+C8 cells + TRAIL, ATPlite viability luminescence | inhibition (viability loss, TRAIL sensitization), % at 10 µM | 1% of 360,000 active;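 active = compounds causing at least 50% loss of cell viability in the single-dose screen, relative to plate controls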
Large screens that a line does not name were inactive. Sampled rows, rich in hits. Any-hit rate of the full collection: about 3.1%.

O=C(N/N=C\c1ccc([N+](=O)[O-])s1)c1cncc(Br)c1	Peg3 prom inh 63
Cc1ccc(F)c(S(=O)(=O)NC(=O)C2(C)CCN2C(=O)Cc2ccc(-c3ccccc3)cc2)c1 (stereo not drawn)	none (no result: PPC-1+TRAIL kill)
Nc1nc(-c2cc(O)ccc2[N+](=O)[O-])cc(-c2ccccc2)c1[N+](=O)[O-]	none (no result: PPC-1+TRAIL kill)
COc1ccccc1-c1cc(C(F)(F)F)nc(S(=O)(=O)CCCC(=O)Nc2cc(C)on2)n1	CF NFkB block 85.7, KKLEB cytotox -65.8, Peg3 prom inh 105.6, HIF-2a block 72.7
COc1cc(-c2csc(N3CCOCC3)n2)cc(OC)c1OC	none
O=C1C=C(Nc2ccccc2O)c2ccccc2C1=O	CF NFkB block 64, KKLEB cytotox -64
Clc1ccc(-c2cc3nc(NCc4cccc(Cl)c4)ccn3n2)cc1	none (no result: PPC-1+TRAIL kill)
COc1ccc(CNC(=O)OC2CC3CC2[C@H]2CCCCN2C3=O)cc1 (stereo partly drawn)	none (no result: CF NFkB block, KKLEB cytotox, Peg3 prom inh, PPC-1+TRAIL kill)
O=C(O)Cc1sc(Nc2cccc3ccccc23)nc1-c1ccc(Cl)cc1	none (no result: PPC-1+TRAIL kill)
CC(C)(C)NC(=O)NC(=O)CSc1ccc(S(=O)(=O)N2CCCCC2)cn1	none (no result: PPC-1+TRAIL kill)
COc1ccc(-c2cc(C(F)(F)F)nc(S(=O)(=O)CCCC(=O)Nc3cc(C)on3)n2)cc1OC	CF NFkB block 102.3, KKLEB cytotox -74.8, Peg3 prom inh 110.9
CC(=O)c1cccc(NC(=O)/C=C/c2ccc([N+](=O)[O-])s2)c1	Peg3 prom inh 99
CN(C)CCNc1ncnc2oc(-c3ccccc3)c(-c3ccccc3)c12	Peg3 prom inh 70.6 (no result: PPC-1+TRAIL kill)
Cc1cc(C)nc(S/C=C/C(=O)c2ccccc2F)n1	CF NFkB block 76, Peg3 prom inh 97
OCCCCNCc1ccc(OCc2ccc(Cl)cc2Cl)cc1	Peg3 prom inh 100
O=C(Nc1ccccc1)Nc1ccc(C(=O)N2CCCC2)cc1	C8 TRAIL sens 69
CNCCC(Oc1ccc(C(F)(F)F)cc1)c1ccccc1 (stereo not drawn)	none
Cc1cc(/C=C2/SC(=O)N(CC(=O)N3CCOCC3)C2=O)c(C)n1-c1ccccc1F	PPC-1+TRAIL kill 52.7
CCC(C)(C)NC(=O)C(c1ccc(OC)cc1)N(C(=O)CCC(=O)Nc1cc(C)on1)c1cc(OC)ccc1OC (stereo not drawn)	none (no result: PPC-1+TRAIL kill)
Cc1cccc2sc(NNC(=O)c3cc(-c4cccs4)nc4ccccc34)nc12	Peg3 prom inh 56, C8 TRAIL sens 50
CCn1c(/C=C/N(C(C)=O)c2ccccc2)[n+](CCCS(=O)(=O)[O-])c2cc(Cl)c(Cl)cc21	none (no result: PPC-1+TRAIL kill)
Cc1ccc(S(=O)(=O)N(CCCO)CC(O)CON=C2c3ccccc3-c3ccccc32)cc1 (stereo not drawn)	Peg3 prom inh 52
O=C1c2ccccc2C(=O)C1c1ccc(Cl)cc1	none (no result: PPC-1+TRAIL kill)
CCCN1CCN(CC(=O)Nc2nncs2)CC1	none (no result: PPC-1+TRAIL kill)
Cc1cc(C(=O)CN2C(=O)NC(C)(c3ccccc3)C2=O)c(C)n1CC1CCCO1 (stereo not drawn)	none
O=C(O)c1ccc(Oc2nc3ccccc3s2)cc1	Peg3 prom inh 84 (no result: PPC-1+TRAIL kill)
O=C(NCCc1ccccc1)c1cc(S(=O)(=O)N2CCCCC2)c[nH]1	none (no result: PPC-1+TRAIL kill)
CCN(CC)CCNC(=O)c1ccc(NC(=O)c2ccc3c(c2)CCC3)cc1	none (no result: PPC-1+TRAIL kill)
CCCCNc1ncnc2sc3c(c12)CCN(CCC)C3	none (no result: PPC-1+TRAIL kill)
CC(C)(C)OC(=O)NCCc1nnc(S(=O)(=O)Cc2ccc(Cl)cc2Cl)o1	CF NFkB block 60
Cc1cccc(C)c1NC(=O)CN(c1c(C)cccc1C)S(C)(=O)=O	none (no result: PPC-1+TRAIL kill)
O=C(c1cc(Cl)nc2ccccc12)N1CCN(S(=O)(=O)c2cccc(F)c2)CC1	none (no result: PPC-1+TRAIL kill)
COc1cc(OC)c(C=NNC(=S)NC23CC4CC(CC(C4)C2)C3)c(OC)c1	none (no result: PPC-1+TRAIL kill)
O=C(C#Cc1ccccc1)Nc1cccc(F)c1	CF NFkB block 58, KKLEB cytotox -57 (no result: PPC-1+TRAIL kill)
CN=c1scc(-c2ccc([N+](=O)[O-])cc2)n1/N=C/c1ccco1	none
O=C(C=Cc1cccnc1)c1ccccc1	Peg3 prom inh 79 (no result: PPC-1+TRAIL kill)
O=C(COC(=O)Cc1c(F)cccc1Cl)NCc1ccc2c(c1)OCO2	none (no result: PPC-1+TRAIL kill)
O=C(Nc1cccc([N+](=O)[O-])c1)c1ccncc1	none
O=[N+]([O-])c1ccccc1C(=Nc1ccccc1)c1c(O)cc(O)cc1O	none (no result: PPC-1+TRAIL kill)
O=C(CCC(=O)N1CCOc2ccc(Cl)cc21)NCCCN1CCC(Cc2ccccc2)CC1	Peg3 prom inh 74.7 (no result: PPC-1+TRAIL kill)
O=C(Nc1ccc(OC(F)(F)F)cc1)Nc1cccc([N+](=O)[O-])c1	CF NFkB block 65.7, KKLEB cytotox -65.4, Peg3 prom inh 55.3
CCN(CC)CCNC(=S)Nc1ccc2nc(N3CCCC3)cc(C)c2c1	none
COc1cccc(/C=N/Nc2nn3cnnc3c3ccccc23)c1	C8 TRAIL sens 64
CN=C1SC(CC(=O)Nc2ccccc2F)C(=O)N1/N=C/c1ccc(O)c(OC)c1 (stereo not drawn)	none
Cc1c(CN2CCC(CO)(Cc3cccc(C(F)(F)F)c3)CC2)c2ccccc2n1C	Peg3 prom inh 111.6
O=C(NCCCN1CCOCC1)C(=O)N/N=C/c1c2ccccc2cc2ccccc12	Peg3 prom inh 70
CCC(=O)OCC(=O)N=c1sccn1Cc1ccccc1Cl	none (no result: PPC-1+TRAIL kill)
Cc1cccc(NC(=O)c2cc3ccccc3c(=O)o2)n1	C8 TRAIL sens 60 (no result: PPC-1+TRAIL kill)
NC(=S)N=Nc1c(O)n(Cc2ccc(Br)cc2)c2ccccc12	KKLEB cytotox -51.5
CC(=O)Oc1ccc(C(=O)Nc2ccc3c(c2)OCCO3)cc1	none (no result: PPC-1+TRAIL kill)
Cc1nn(C)c(NC(=O)c2ccccc2Cl)c1Cl	none (no result: PPC-1+TRAIL kill)
O=C1c2ccccc2NC(c2ccc3c(c2)OCCO3)N1c1ccc2c(c1)OCCO2 (stereo not drawn)	C8 TRAIL sens 64
CC1=C(CC(=O)c2ccc(Cl)cc2)C(=O)c2ccccc2C1=O	CF NFkB block 64.9
CN(C)CCCN(C(=O)c1ccc2c(c1)OCCO2)c1nc2ccc(Cl)cc2s1	none (no result: PPC-1+TRAIL kill)
Clc1ccc(-n2ncc3c(N4CCCC4)ncnc32)cc1	C8 TRAIL sens 55
CCOC(=O)c1c(C)nc2c(c1-c1cc(OC)c(OC)c(OC)c1)C(=O)c1ccccc1-2	C8 TRAIL sens 66
COc1ccc(C[C@H]2CN3C(=NC[C@@H]3C(C)C)N2C[C@H](C)NC(=O)c2ccc(C)c(Br)c2)cc1	none
CCc1nn(CC(=O)NCc2cccnc2)c(=O)c2cc3occc3n12	none (no result: PPC-1+TRAIL kill)

Source: PubChem
